# Test results taken from the supplement of paper PMC8726507.
# Values without a mark were called inactive.
# System: Plasmodium falciparum NF54-HGL (transmission to Anopheles stephensi)
# Experiment: percentage of barcode signal found in uninfected mosquitoes (transmission-blocking activity); higher = stronger blocking of transmission to mosquito, active = 80 or more
# Settings: gametocyte preincubation time 24 h, readout time post-feed 8 days
# Experimental: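 The mixture was fed to Anopheles stephensi in 96-well plates as blood meals tagged with DNA-barcoded Asaia bacteria. Eight days later, mosquitoes were classed infected or uninfected by luminescence (mean + 5 SD of unfed controls). Barcodes were quantified by Luminex MagPlex-TAG in the pooled uninfected and infected Asaia cultures, background-corrected, and the score is % of barcode signal in uninfected mosquitoes = 100*Iu/(Iu+Ii).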
Structure (SMILES),percentage of barcode signal found in uninfected mosquitoes (20 µM) [%],percentage of barcode signal found in uninfected mosquitoes (10 µM)
c1ccc(Oc2ccc(-c3cc(CN4CCOCC4)[nH]n3)cc2)cc1,3.15,
CN1CCN(S(=O)(=O)c2ccc(-c3ccc4c(Nc5ncc(Cl)cn5)ccnc4c3)cc2)CC1,50.8,
O[C@@H](c1cc(C(F)(F)F)nc2c(C(F)(F)F)cccc12)[C@H]1CCCCN1,,43.2%
c1ccc(-c2[nH]c3ccccc3c2C(c2ccccn2)N2CCCC2)cc1 (stereo not given),,82.6% (active)
c1ccc(-c2cc(N3CCCCC3)c3ccccc3n2)nc1,,53.1%
CN1CCN(S(=O)(=O)c2ccc(-c3ccc4c(Nc5ccc6nn[nH]c6c5)ccnc4c3)cc2)CC1,3.18,
Cc1ccc2[nH]c(C3CCCNC3)c(-c3ccncc3)c2c1 (stereo not given),79.4,
CCCc1ccc(S(=O)(=O)Nc2ccc(CN3CCN(CC4CC4)CC3)cc2)cc1,9.2,
O=C(NC1CCN(c2ccnc3ccccc23)C1)c1cccc(C(F)(F)F)c1 (stereo not given),,71.6%
CNC(=O)CNc1nc(-c2ccccn2)nc2scc(-c3ccccc3)c12,69.6,
N#Cc1nc(-c2ccccc2)oc1S(=O)(=O)c1ccc(Cl)cc1,,72.7%
CC1CCCCN1C(=O)NCCc1coc(-c2ccc(F)cc2)n1 (stereo not given),,42%
COc1ccc(C2(C(=O)Nc3ccc(Br)cc3)CCCC2)cc1,,15.2%
Brc1cncc(-c2cc(NCCCn3ccnc3)nc(-c3ccccc3)n2)c1,,-0.102%
O=C(NCCN1CCCC1)c1cc(NCCCCN2CCC(F)(F)CC2)nc2ccc(Cl)cc12,,91.2% (active)
